The results in this text go back to PubChem BioAssay.

Assay [1] in a line: reduction of polyQ htt aggregates in cells – imaging, exon1htt(103Q)mCFP cells, high-content imaging, primary screen (AID 483;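 active = visual image review flags a hit and inhibition of aggregation exceeds 20%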;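 note: compound exposure lasted 3 days before fixation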;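 for nuclei count: percent of the per-plate median nuclei count of sample wells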). The following applies: exon1htt(103Q)mCFP cell line, aggregate imaging, at 2 µM; inhibition of aggregation: stronger effect = higher value; nuclei count: measured here: cell count, toxicity.
Assay [2] in a line: endothelial E-selectin expression blockers – imaging, HUVEC, immunofluorescence, MLSMR starter and 10KST1 sets, primary screen (AID 487;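 active = visually confirmed hit in the image check and inhibition above 20%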;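 for inhibition: signal is fraction of cell area covered by stained E-selectin grains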;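 for nuclei count: 100% = median nuclei count of all wells on the same plate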). The settings on record: HUVEC TNFalpha-induced E-selectin immunofluorescence imaging, at 2 µM; inhibition: stronger effect = higher value; nuclei count: measured here: cell number, toxicity.
Assay [3] deals with Voltage-gated potassium channel subunit beta-2 (Rattus norvegicus) (UniProt P62483). The assay can be described thus: inhibitors of rat Kvbeta2 reductase activity – biochemical, NADPH fluorescence, primary screen (AID 622).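 Note: slope of raw intensity against log time taken from 70 to 1610 s.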 The settings on record: recombinant KvBeta, 4-cyanobenzaldehyde reduction, at 10 µM, stronger effect = higher value.
Assay [4] has the same target. The assay can be described thus: enhancers of rat Kvbeta2 NADPH turnover – biochemical, NADPH fluorescence, primary screen (AID 623;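 active = NADPH fluorescence slope more negative than the mean of all samples by about 3 SD, 99.7% confidence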;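 note: fluorescence intensity change per second fitted from 20 to 320 s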). The settings on record: Recombinant KvBeta, NADPH fluorescence decrease slope, 10 min; at 10 µM; stronger effect = lower value.
For assay [5], the target named is Muscarinic acetylcholine receptor M4 (Homo sapiens) (UniProt P08173). Kind of assay: M4-linked GIRK flux change, two-sided – cell-based, HEK293 M4/GIRK, thallium flux, BTC-AM, M4 allosteric agonist project, primary screen (AID 625;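 active = fluorescence slope after compound addition differing from the mean of all tested samples at 99.7% confidence, mostly higher but some lower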;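 note: thallium influx through GIRK channels coupled to M4 in HEK293 cells with BTC-AM dye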). The settings on record: at 10 µM, actives lie on both sides.
The nature of assay [6]: blockers of RIG-like receptor reporter activation – cell-based, Sendai virus stimulus, luciferase, 10K MLSCN set, TLR/RLR signaling modifier project, primary screen (AID 602276;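 active = inhibition at or above 50% at 10 µM; inactive = inhibition below 50%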;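 note: firefly luciferase from ISG56 promoter only with Renilla not read in this screen; 0% = Sendai virus plus DMSO and 100% = medium plus DMSO without virus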). The following applies: HEK293 RL24 IRF3 luciferase reporter, at 10 µM, stronger effect = higher value. For orientation: Reporter assays use an easily measured gene product as a stand-in for the process of interest.

A short description of assay [7]: TLR3 IRF3 reporter activation blockers – cell-based, poly I:C stimulus, luciferase, 10K MLSCN set, primary screen (AID 602277;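 active = inhibition of the reporter signal at or above 50%; inactive = inhibition below 50%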). The settings on record: HEK293-TLR3 RL24 IRF3 luciferase reporter, at 10 µM, stronger effect = higher value.
Assay [8] deals with Alpha-2C adrenergic receptor (Homo sapiens) (UniProt P18825). The assay can be described thus: compounds altering alpha2C-coupled GIRK flux – cell-based, HEK293 alpha2C/GIRK1/2, thallium flux, primary screen (AID 624;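 active = fluorescence slope after compound addition differing from the mean of all screened samples at 99.7% confidence, in either direction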;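 note: slope of fluorescence ratio to pre-addition baseline per second over 15 to 24 s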). The following applies: thallium flux BTC fluorescence, at 10 µM, actives lie on both sides.
Assay [9] is described as follows: Primary imaging screen for DUSP6 inhibitors that restore phospho-Erk in transfected HeLa cells, chemical complementation (AID 609;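 active = compounds giving at least 50% inhibition in the cell-based MKP-3 phosphatase rescue imaging test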;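 for inhibition: phospho-Erk level distribution per well compared with pooled transfected vehicle control wells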). The following applies: HeLa MKP-3 transfected, phospho-Erk imaging KS statistic, at 10 µM, cells stimulated with TPA for 15 min.
Assay [10] has as its target Dual specificity protein phosphatase 6 (Homo sapiens) (UniProt Q16828). The description is as above. The following applies: HeLa MKP-3 transfected, phospho-Erk imaging KS statistic; at 10 µM; stronger effect = higher value; cells stimulated with TPA for 15 min.
Assay [11] can be described thus: inhibitors of larval lipid processing in zebrafish, primary screen, whole organism, PED6 fluorescence, gall bladder and intestine (AID 686;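 active = a full or partial loss of lipid-probe fluorescence in the fish gall bladder, intestine or both, judged by eye; inactive = no fluorescence loss, or compound toxic to the fish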;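 note: larvae 5 to 7 days old with five fish per well; signal comes from phospholipase A2 cleavage of quenched PED6 carried via bile; overnight exposure to compound and PED6 before scoring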). The settings on record: Zebrafish larvae PED6 lipid processing, fluorescence scoring; screened at 20 µM (by protocol).
Assay [12] can be described thus: loss of swimming-algae plug formation – whole organism, Chlamydomonas reinhardtii, WT vs cilia-less mutant, absorbance, 96-well, primary screen (AID 463189;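 active = inhibition at or above 50% relative to wild type and mutant plate controls; inactive = inhibition below 50%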;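 note: 0% = wild type cc124 cells in DMSO and 100% = ciliumless bld1 mutant cells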). The following applies: Chlamydomonas reinhardtii gravitaxis, OD600 absorbance, 2 days; at 10 µM; stronger effect = higher value.
Where [13] appears, read: measured here: cell density z-score.
Where [14] appears, read: measured here: nuclear c-Myc green intensity z-score.
Setting [15] is: measured here: nuclear pErk red intensity z-score, stronger effect = higher value.

Calls of active or inactive are those of the source.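 Rule for the calls, unless noted: active = fluorescence slope higher than the sample average by over 3 SD (cut at about -0.22 in these data, passing the limit was not always enough); inactive = the rest.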

Sequence of Voltage-gated potassium channel subunit beta-2 (Rattus norvegicus) (P62483 whole entry, looked up): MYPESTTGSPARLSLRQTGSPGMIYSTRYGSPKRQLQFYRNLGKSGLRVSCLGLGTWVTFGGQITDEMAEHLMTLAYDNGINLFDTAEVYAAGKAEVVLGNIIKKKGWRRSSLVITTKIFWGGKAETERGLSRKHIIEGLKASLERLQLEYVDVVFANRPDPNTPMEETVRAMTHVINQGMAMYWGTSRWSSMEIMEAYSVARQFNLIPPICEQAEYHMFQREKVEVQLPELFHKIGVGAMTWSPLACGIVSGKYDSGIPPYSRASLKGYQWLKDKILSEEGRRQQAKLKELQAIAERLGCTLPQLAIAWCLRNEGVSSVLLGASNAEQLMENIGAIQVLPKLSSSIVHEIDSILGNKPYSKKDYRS
Sequence of Dual specificity protein phosphatase 6 (Homo sapiens) (Q16828 whole entry, looked up): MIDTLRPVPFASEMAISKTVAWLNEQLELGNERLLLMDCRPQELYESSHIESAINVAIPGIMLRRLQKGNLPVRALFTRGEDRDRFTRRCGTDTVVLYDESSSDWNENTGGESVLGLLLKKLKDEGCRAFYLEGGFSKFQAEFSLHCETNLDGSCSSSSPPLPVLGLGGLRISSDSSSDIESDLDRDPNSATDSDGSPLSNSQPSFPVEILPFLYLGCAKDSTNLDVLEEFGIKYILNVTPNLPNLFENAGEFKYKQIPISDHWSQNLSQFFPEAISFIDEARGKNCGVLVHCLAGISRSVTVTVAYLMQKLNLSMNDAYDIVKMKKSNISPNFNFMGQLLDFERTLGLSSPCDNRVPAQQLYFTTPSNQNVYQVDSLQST
Sequence of Alpha-2C adrenergic receptor (Homo sapiens) (P18825 whole entry, looked up): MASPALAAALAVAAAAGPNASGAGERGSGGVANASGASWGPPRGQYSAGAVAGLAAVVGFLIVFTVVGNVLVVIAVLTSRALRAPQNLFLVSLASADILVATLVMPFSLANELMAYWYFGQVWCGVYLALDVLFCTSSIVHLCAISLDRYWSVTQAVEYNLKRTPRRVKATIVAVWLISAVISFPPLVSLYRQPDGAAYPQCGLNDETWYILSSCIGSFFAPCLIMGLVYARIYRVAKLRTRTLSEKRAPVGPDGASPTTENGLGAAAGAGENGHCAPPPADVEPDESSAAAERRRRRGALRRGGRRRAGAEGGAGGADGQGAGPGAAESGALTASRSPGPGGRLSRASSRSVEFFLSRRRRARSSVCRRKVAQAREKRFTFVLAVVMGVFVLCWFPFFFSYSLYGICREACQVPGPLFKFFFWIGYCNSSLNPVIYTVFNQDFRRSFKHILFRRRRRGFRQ
Sequence of Muscarinic acetylcholine receptor M4 (Homo sapiens) (P08173 whole entry, looked up): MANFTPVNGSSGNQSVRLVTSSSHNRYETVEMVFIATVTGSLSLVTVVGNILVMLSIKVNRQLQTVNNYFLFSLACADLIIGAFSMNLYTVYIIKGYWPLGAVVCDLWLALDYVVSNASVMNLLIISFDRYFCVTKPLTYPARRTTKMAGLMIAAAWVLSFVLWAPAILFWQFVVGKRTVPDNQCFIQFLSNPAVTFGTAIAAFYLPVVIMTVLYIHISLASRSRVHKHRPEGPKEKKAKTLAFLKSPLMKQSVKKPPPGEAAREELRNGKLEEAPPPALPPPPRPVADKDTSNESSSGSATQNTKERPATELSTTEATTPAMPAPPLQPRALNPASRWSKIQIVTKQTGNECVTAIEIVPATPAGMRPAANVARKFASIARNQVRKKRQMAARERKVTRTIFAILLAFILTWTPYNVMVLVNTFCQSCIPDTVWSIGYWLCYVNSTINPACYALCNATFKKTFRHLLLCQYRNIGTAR

For orientation: inhibition means the relative decrease from the control value, in per cent. Turning to `CC(C)CCNC(=O)NC(=O)CSc1nnc(COc2ccccc2Cl)o1`, the inhibition of aggregation in assay [1] was 13.9% (inactive). In addition, the results for the nuclei count in assay [1] and in [2] were 98.5% and 126%, respectively. Further, the inhibition is -53.1% (inactive) in assay [2], 9.99% (inactive) in [6] and 21% (inactive) in [7]. Further, the fluorescence slope in assay [3] was -0.513 (inactive); in [5], 0.00525 (inactive). Besides, the NADPH fluorescence slope in assay [4] was -7.7e-06 (inactive).
On to `COc1ccc(OC)c(C2=NOC(C(=O)Nc3c(C)n(C)n(-c4ccccc4)c3=O)C2)c1` (configuration not stated), for which the fluorescence slope in assay [3] was -0.546 (inactive). Besides, in [4], the NADPH fluorescence slope was -2.8e-05 (inactive). Further, the slope in assay [8] is 0.0073 (inactive). The inhibition in assay [6] is -3.88% (inactive); in assay [7] it was 17.6% (inactive).
As to `CCOC(=O)CNC(=O)C(Cc1ccccc1)NS(=O)(=O)c1ccc2c(c1)CCC(=O)N2` (configuration not stated), the fluorescence slope in [3] is -0.438 (inactive); in [5], 0.00524 (inactive). The NADPH fluorescence slope in assay [4] is -0.000333 (inactive). The figures for the inhibition in [6] and in [7] were 0.424% (inactive) and 15.6% (inactive), respectively.
As for `CCOc1ccc2[nH]c(C)cc(=O)c2c1`, the fluorescence slope in assay [3] was -0.554 (inactive). Besides, in assay [4], the NADPH fluorescence slope is 1.5e-05 (inactive). The slope in assay [8] was 0.00617 (inactive). The inhibition in [6] was -6.31% (inactive); in assay [7] it was 16% (inactive).
As to `Cc1cc(C)cc(-n2ccnc2SCC(=O)Nc2ccc3c(c2)OCCO3)c1`, the values for the fluorescence slope in assay [3] and in assay [5] were -0.57 (inactive) and 0.00517 (inactive), respectively. Further, the NADPH fluorescence slope in assay [4] is -3.9e-05 (inactive). Besides, the inhibition in [6] was 1.38% (inactive); in assay [7], -4.03% (inactive).
As to `CC(C)c1nc2sc3c(c2c(=O)o1)CCCC3`, the inhibition was -11.8% (inactive) in assay [2], 13.2% (inactive) in [10] and 22.9% (inactive) in assay [12]. The compound also had a nuclei count in assay [2] of 143%. For the same compound, the z-score in assay [9] (setting [13]) is -0.957; in [9] (setting [14]), 1.42; in [9] (setting [15]), 1.08. Further, the fluorescence slope in assay [3] was -0.376 (inactive); in [5], 0.00562 (inactive). The NADPH fluorescence slope in [4] is -6.4e-05 (inactive). Also, the result in assay [11] was inactive.
For the compound `COc1ccc(CNC(=O)COC(=O)c2n[nH]c3ccccc23)cc1OC`, the inhibition of aggregation in [1] was -22.1% (inactive). Further, the nuclei count in assay [1] is 108%; in assay [2] it was 171%. Also, the values for the inhibition in assay [2], in [6] and in [7] were -287% (inactive), 6.09% (inactive) and -3.54% (inactive), respectively. In addition, the fluorescence slope in assay [3] is -0.382 (inactive). Also, the NADPH fluorescence slope in assay [4] was 1.4e-05 (inactive). In assay [8], the slope was 0.00438 (inactive).
Turning to `Cc1cc(C)cc(N(CC(=O)Nc2cccc(C)n2)S(=O)(=O)c2c(C)noc2C)c1`, the fluorescence slope in assay [3] is -0.598 (inactive). Moreover, in assay [4], the NADPH fluorescence slope is -3.4e-05 (inactive). For the same compound, the slope in assay [8] was 0.00547 (inactive). Further, the inhibition in assay [6] is 11.9% (inactive); in assay [7], 42.2% (inactive).
Consider `CCCNC(=O)C1CN(S(=O)(=O)c2ccccc2)CCN1S(=O)(=O)c1ccccc1` (configuration not stated), for which the fluorescence slope in assay [3] was -0.512 (inactive). In assay [4], the NADPH fluorescence slope was -3.4e-05 (inactive). In assay [8], the slope is 0.00614 (inactive). The inhibition in assay [6] was 9.56% (inactive); in [7], 19% (inactive).
Consider `COc1ccc(CCN(C)CCCC(C#N)(c2ccc(OC)c(OC)c2)C(C)C)cc1OC` (configuration not stated), for which the inhibition in assay [2] is -110% (inactive); in [10] it was 12.4% (inactive); in assay [6], 2.16% (inactive); in [7], 27% (inactive). In assay [2], this compound came in with a nuclei count of 114%. Moreover, the z-score was -0.13 in [9] (setting [13]), -0.251 in [9] (setting [14]) and -0.441 in assay [9] (setting [15]). Besides, the fluorescence slope in [3] was -0.461 (inactive). The NADPH fluorescence slope in assay [4] was -2.2e-05 (inactive).
For the compound `CN(C)CCOC(c1ccccc1)c1ccccc1` (tested in a mixture with another compound), the inhibition in assay [2] was -105% (inactive); in assay [10], 13.3% (inactive); in assay [6], 23.9% (inactive); in [7] it was 33.9% (inactive). Also, the nuclei count in assay [2] turned out to be 131%. The z-score is 0.752 in assay [9] (setting [13]), 0.00544 in [9] (setting [14]) and -0.839 in [9] (setting [15]). Further, the fluorescence slope in assay [3] is -0.486 (inactive). The NADPH fluorescence slope in assay [4] is -8.1e-06 (inactive). Moreover, in assay [8], the slope is 0.00507 (inactive).
As to `O=C(Nc1cc(Cl)ccc1Cl)c1noc2c1CCCC2`, in [3], the fluorescence slope is -0.601 (inactive). Besides, in assay [4], the NADPH fluorescence slope was -9e-06 (inactive). Besides, the slope in assay [8] was 0.00618 (inactive). The inhibition in assay [6] was -3.4% (inactive); in assay [7] it was 26.6% (inactive).
Regarding `CCOC(=O)C1CCCN(C(=O)c2cc3c(-c4cccc(OC)c4)nn(C)c3s2)C1` (configuration not stated), the fluorescence slope in assay [3] is -0.355 (inactive). The NADPH fluorescence slope in [4] is -3.7e-05 (inactive). Besides, the slope in assay [8] was 0.00666 (inactive). Also, the result in [11] was inactive. Moreover, the inhibition is -33.2% (inactive) in [6] and 39.4% (inactive) in assay [7].
On to `CC(C)(C)C1CCc2onc(C(=O)Nc3cnn(Cc4ccc(F)cc4)c3)c2C1` (configuration not stated), for which the values for the fluorescence slope in assay [3] and in assay [5] were -0.58 (inactive) and 0.00687 (inactive), respectively. Further, the NADPH fluorescence slope in assay [4] was 1.6e-05 (inactive). In addition, the inhibition in [6] was 12% (inactive); in assay [7], 19.7% (inactive).
In the case of `O=C(C1CCN(S(=O)(=O)c2cnc[nH]2)CC1)N1CCN(c2ncccn2)CC1`, the fluorescence slope in assay [3] is -0.353 (inactive). The NADPH fluorescence slope in assay [4] is -7e-05 (inactive). Moreover, the slope in assay [8] is 0.00534 (inactive). Further, in assay [11], the call was inactive. The values for the inhibition in [6] and in assay [7] were -35.5% (inactive) and 88.9% (active), respectively.
`CCC(C)(NC(=O)c1ccc(=O)[nH]c1)C(=O)NC1CCCC1` (configuration not stated): in [3], the fluorescence slope is -0.551 (inactive). Further, the NADPH fluorescence slope in assay [4] is -5e-05 (inactive). For the same compound, in assay [8], the slope is 0.00548 (inactive). In addition, the values for the inhibition in assay [6] and in assay [7] were 8% (inactive) and 24.2% (inactive), respectively.
Take `CCCNCC(O)COc1ccccc1C(=O)CCc1ccccc1` (configuration not stated): the inhibition in [2] was -137% (inactive); in [10], -4.44% (inactive); in [6], 9.47% (inactive); in [7], 42.6% (inactive). Also, in assay [2], the nuclei count stood at 129%. For the same compound, the z-score in [9] (setting [13]) was -0.576; in assay [9] (setting [14]), 0.234; in assay [9] (setting [15]), 0.603. Further, the fluorescence slope in assay [3] was -0.521 (inactive). Further, the NADPH fluorescence slope in assay [4] is -4.9e-05 (inactive). Further, the slope in [8] is 0.00393 (inactive).
For the compound `O=C1[C@@H]2C(c3ccccc3Cl)=NO[C@@H]2C(=O)N1Cc1ccccc1`, in [1], the inhibition of aggregation was -2.9% (inactive). In addition, the nuclei count is 90.6% in [1] and 213% in assay [2]. Also, the results for the inhibition in assay [2], in assay [6] and in assay [7] were -238% (inactive), 9.22% (inactive) and 12.2% (inactive), respectively. In assay [3], the fluorescence slope was -0.328 (inactive). Further, in [4], the NADPH fluorescence slope was -5.7e-05 (inactive). Moreover, the slope in assay [8] is 0.00529 (inactive).
`O=C(CSc1nc2c(sc3ccccc32)c(=O)n1Cc1ccco1)NCC1CCCO1` (configuration not stated): the fluorescence slope in assay [3] was -0.58 (inactive); in assay [5], 0.00708 (inactive). The NADPH fluorescence slope in assay [4] is -4.5e-05 (inactive). In addition, the inhibition in [6] was 19.7% (inactive); in assay [7] it was 20.3% (inactive).
For the compound `Cc1ccc2oc(=O)c3cnn(CC(=O)N4CCCc5ccccc54)c3c2c1`, the fluorescence slope in [3] was -0.49 (inactive). The NADPH fluorescence slope in assay [4] is 1.1e-05 (inactive). The slope in [8] was 0.00798 (inactive). The inhibition is 29.3% (inactive) in [6] and 19.2% (inactive) in assay [7].
`CCOC(=O)C1CCCN(c2cc(=O)n(Cc3ccc(F)cc3)c(=O)[nH]2)C1` (configuration not stated): the figures for the fluorescence slope in assay [3] and in assay [5] were -0.387 (inactive) and 0.0077 (inactive), respectively. Moreover, the NADPH fluorescence slope in [4] was -1.6e-05 (inactive). Besides, the figures for the inhibition in assay [6] and in assay [7] were 11.9% (inactive) and 19.7% (inactive), respectively.
